Measurements reported in PubChem BioAssay (NCI).
About 83,000 compounds went through this panel and 20% of them were active in at least one assay; those are over-represented in the sample as a whole.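 Step 1: grow cells in 96-well plates. Step 2: add test compound at a single concentration. Step 3: incubate 48 h. Step 4: record percent growth.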 Calls of active or inactive are those of the source. How the source made its calls: active means growth percent below 10; inactive means the rest.

What was measured:
Test in all cases: NCI-60 one-dose screen, 48 h (100 = growth as untreated, 0 = no growth, -100 = all killed)
Conditions in all cases: 10 µM unless noted
SR leukemia = system: SR leukemia
RPMI-8226 leukemia = system: RPMI-8226 leukemia
OVCAR-8 ovarian = system: OVCAR-8 ovarian
SK-OV-3 ovarian = system: SK-OV-3 ovarian
IGROV1 ovarian = system: IGROV1 ovarian
OVCAR-3 ovarian = system: OVCAR-3 ovarian
HS 578T breast = system: HS 578T breast
NCI/ADR-RES ovarian = system: NCI/ADR-RES ovarian
T-47D breast = system: T-47D breast
BT-549 breast = system: BT-549 breast
MDA-MB-435 melanoma = system: MDA-MB-435 melanoma
SW-620 colon = system: SW-620 colon
MCF7 breast = system: MCF7 breast
HCT-116 colon = system: HCT-116 colon
HCC-2998 colon = system: HCC-2998 colon
KM12 colon = system: KM12 colon
OVCAR-5 ovarian = system: OVCAR-5 ovarian
OVCAR-4 ovarian = system: OVCAR-4 ovarian

Measured: growth

CC1(C)CC(=O)c2cc3c(N)c(C(=O)Nc4ccc(Cl)cc4)sc3nc2C1
inactive: SR leukemia 113% | RPMI-8226 leukemia 103% | OVCAR-8 ovarian 111% | SK-OV-3 ovarian 106% | IGROV1 ovarian 111% | OVCAR-3 ovarian 111% | HS 578T breast 109% | NCI/ADR-RES ovarian 114% | T-47D breast 96.2% | BT-549 breast 125% | MDA-MB-435 melanoma 109% | SW-620 colon 109% | MCF7 breast 103% | HCT-116 colon 108% | HCC-2998 colon 116% | KM12 colon 117%

O=C(O/C(=C/c1ccccc1)C(F)(F)F)c1ccccc1
inactive: SR leukemia 69.6% | OVCAR-8 ovarian 101% | OVCAR-5 ovarian 101% | OVCAR-4 ovarian 103% | SK-OV-3 ovarian 111% | IGROV1 ovarian 120% | OVCAR-3 ovarian 103% | HS 578T breast 116% | NCI/ADR-RES ovarian 103% | T-47D breast 101% | BT-549 breast 105% | MDA-MB-435 melanoma 107% | SW-620 colon 113% | MCF7 breast 102% | HCT-116 colon 105% | HCC-2998 colon 102% | KM12 colon 99.4%

CCCCCCCCCCCCCCCCCC1=NCCN1CCO
active: SR leukemia 7.41%
inactive: RPMI-8226 leukemia 78.9% | OVCAR-8 ovarian 70.5% | OVCAR-5 ovarian 82.7% | SK-OV-3 ovarian 97.9% | IGROV1 ovarian 25.7% | HS 578T breast 85.8% | NCI/ADR-RES ovarian 84.5% | T-47D breast 95% | BT-549 breast 91.5% | MDA-MB-435 melanoma 101% | SW-620 colon 65.2% | MCF7 breast 74.3% | HCT-116 colon 65.1% | HCC-2998 colon 61.3%

O=C1/C(=C/c2ccccc2)SC(=Nc2ccccc2)N1Nc1ccccc1
active: SR leukemia -20.1% | OVCAR-4 ovarian 8.26% | OVCAR-3 ovarian -5.68% | NCI/ADR-RES ovarian 8.98% | T-47D breast 5.78% | BT-549 breast -19.3% | MDA-MB-435 melanoma -25.4% | MCF7 breast 1.62% | HCT-116 colon -23.4% | KM12 colon 3.45%
inactive: OVCAR-8 ovarian 24.5% | OVCAR-5 ovarian 22.3% | SK-OV-3 ovarian 10.5% | IGROV1 ovarian 22.7% | HS 578T breast 35.1% | SW-620 colon 13.1% | HCC-2998 colon 20.3%

Cc1cc(Nc2c3ccccc3nc3ccccc23)ccc1NS(C)(=O)=O
active: SR leukemia -6.9%
inactive: RPMI-8226 leukemia 31.2% | OVCAR-5 ovarian 27.5% | OVCAR-4 ovarian 48.1% | SK-OV-3 ovarian 43.5% | IGROV1 ovarian 25.5% | OVCAR-3 ovarian 46.6% | HS 578T breast 52.4% | NCI/ADR-RES ovarian 57.7% | T-47D breast 45% | BT-549 breast 78.7% | MDA-MB-435 melanoma 36.8% | SW-620 colon 21.8% | MCF7 breast 27.4% | HCT-116 colon 13.7% | HCC-2998 colon 50.8% | KM12 colon 40.5%

CC1OC(n2c3ccccc3c3c4c(c5c6ccccc6[nH]c5c32)C(=O)N(CCN[C@H]2CCC[C@@H]2N)C4=O)CC(O)C1O (stereo not given in full)
active: SR leukemia -1.11% | MCF7 breast 6.49%
inactive: OVCAR-8 ovarian 27.7% | OVCAR-5 ovarian 80.4% | OVCAR-4 ovarian 34.9% | SK-OV-3 ovarian 40.7% | IGROV1 ovarian 36.4% | OVCAR-3 ovarian 52.7% | HS 578T breast 52.3% | NCI/ADR-RES ovarian 88.2% | T-47D breast 29% | BT-549 breast 46.9% | MDA-MB-435 melanoma 29.2% | SW-620 colon 17.4% | HCT-116 colon 24.6% | HCC-2998 colon 17% | KM12 colon 20.2%

O=C(O)C(CCc1ccccc1)NCc1ccccc1 (stereo not given)
inactive: SR leukemia 106% | OVCAR-8 ovarian 106% | OVCAR-5 ovarian 93.5% | OVCAR-4 ovarian 78.5% | SK-OV-3 ovarian 98.5% | IGROV1 ovarian 101% | OVCAR-3 ovarian 100% | HS 578T breast 99.4% | NCI/ADR-RES ovarian 93.7% | T-47D breast 96.3% | BT-549 breast 47.4% | MDA-MB-435 melanoma 104% | SW-620 colon 102% | MCF7 breast 95.3% | HCT-116 colon 90.7% | HCC-2998 colon 97.2% | KM12 colon 100%

CC(C)c1nc2ccccc2n1CC(=O)N/N=C/c1cccc(O)c1
inactive: SR leukemia 89.7% | OVCAR-8 ovarian 92.6% | OVCAR-5 ovarian 108% | OVCAR-4 ovarian 104% | SK-OV-3 ovarian 93.2% | IGROV1 ovarian 118% | OVCAR-3 ovarian 109% | HS 578T breast 98.3% | NCI/ADR-RES ovarian 109% | T-47D breast 103% | BT-549 breast 99.7% | MDA-MB-435 melanoma 99.8% | SW-620 colon 93.6% | MCF7 breast 105% | HCT-116 colon 87% | HCC-2998 colon 104% | KM12 colon 103%

CCN1C(=O)N(CC)C2C1NC(=O)N2/N=C/C=C/c1ccccc1 (stereo not given)
inactive: SR leukemia 20.3% | OVCAR-8 ovarian 60.5% | OVCAR-5 ovarian 80.1% | OVCAR-4 ovarian 64.4% | SK-OV-3 ovarian 36.7% | IGROV1 ovarian 53.2% | HS 578T breast 34.8% | NCI/ADR-RES ovarian 38.7% | T-47D breast 34.2% | BT-549 breast 52.1% | SW-620 colon 24.2% | MCF7 breast 12% | HCT-116 colon 19.6% | HCC-2998 colon 64.2% | KM12 colon 23.4%
active: OVCAR-3 ovarian 7.58% | MDA-MB-435 melanoma -2.78%
